# ROMK primary = ROMK potassium channel modulators, primary screen, cell-based, thallium flux, MLSMR library; ATP-sensitive inward rectifier potassium channel 1 (Homo sapiens), P48048; Tet-inducible ROMK, thallium flux fluorescence; actives lie on both sides; B-score at 10 µM; hit rate 2% among 130,000; AID 1918, 2009;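 active = signal ratio slope over the read window, or its plate-corrected B-score, at least 3 SD from the plate mean, either direction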;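 also: B-score of the F/F0 ratio slope over 7 to 12 s after thallium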
# Target sequence (P48048 whole entry, looked up): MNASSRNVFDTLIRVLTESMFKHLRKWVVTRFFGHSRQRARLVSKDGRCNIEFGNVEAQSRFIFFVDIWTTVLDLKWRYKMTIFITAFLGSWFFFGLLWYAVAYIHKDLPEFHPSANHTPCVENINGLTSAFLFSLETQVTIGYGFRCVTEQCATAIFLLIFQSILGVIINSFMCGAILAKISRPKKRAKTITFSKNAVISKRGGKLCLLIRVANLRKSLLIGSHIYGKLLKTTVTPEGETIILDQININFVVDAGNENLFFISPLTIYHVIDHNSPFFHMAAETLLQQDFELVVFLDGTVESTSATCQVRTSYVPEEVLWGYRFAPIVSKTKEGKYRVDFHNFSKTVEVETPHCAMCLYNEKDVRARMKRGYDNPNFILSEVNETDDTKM
# WT yeast gro inh = growth inhibition of WT strain, primary screen, mitochondrial fusion inhibitor project, WT and mutant strains, chemical genetic; mitochondrial fusion phenotypic screen; hit rate 2.1% among 190,000; inhibition, % at 10 µM; AID 1362, 2008; in the data active = inhibition above about 58%; tested in S. cerevisiae
# KCC2 mod = KCC2 cotransporter modulators, thallium flux, primary screen, cell-based, HEK293 KCC2, FluoZin-2 fluorescence, MLSMR; hit rate 2.2% among 190,000; AID 1456, 2008; B-score of Tl+ flux slope (higher = more flux/activation; lower = inhibition) at 10 µM; KCC2 cells, thallium flux FluoZin-2 fluorescence;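 active = thallium flux slope and its plate-corrected score both differing from the plate sample mean at a set confidence after two filtering rounds, in either direction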;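 also: slope of fluorescence scaled to starting intensity during 10 to 20 s after thallium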
# m-calpain inh = inhibitors of pig calpain II, primary screen, biochemical, fluorogenic peptide substrate, 1536-well; inhibition, % at 16 µM; purified calpain II, 30 min; hit rate 0.37% among 220,000; AID 1236, 2008;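 active = inhibition above about 50%, limit read from the data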
# Lmaj promast = Leishmania major promastigote growth inhibition, primary screen; AID 1063, 2008; hit rate 9% among 200,000; inhibition, % at 10 µM; Leishmania major promastigotes, resazurin fluorescence viability; in the data active = inhibition above about 50%;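 also: promastigotes grown with compound for 44 hours at 28 °C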
# ROMK retest = ROMK channel modulator hit retest, confirmation, cell-based, thallium flux, duplicate, resupplied hits; normalized thallium flux (F/F0 slope) at 10 µM; AID 1917, 2009; fluorescence ratio; hits give low values; shares compounds with ROMK primary; hit rate 54% among 3,000;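 active = Flux at 10 µM at least 3 SD below or above vehicle control mean in one or both replicates; inconclusive = no clear call, values can overlap the other calls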
# Numbers stand for hits; – = inactive; ? = inconclusive; · = no result shown. Hits are enriched below; roughly 12% of the tested compounds scored in any of these assays.
SMILES,ROMK primary,WT yeast gro inh,KCC2 mod,m-calpain inh,Lmaj promast,ROMK retest
COc1cccc(OCCn2cccc2/C=C2/C(=N)N3OC(C)=CC3=NC2=O)c1,-3.3,–,–,–,–,–
Cn1[nH]c(C(F)(F)F)c(C=Nc2ccc(Cl)cc2)c1=O,–,–,–,–,–,·
COc1ccc(Cn2nnnc2C(c2ccccc2Cl)N2CCN(C3CCCC3)CC2)cc1 (centres undefined),-4.8,–,·,–,–,0.051
O=C1CCCN1CCCNC(=S)Nc1cccc2ccccc12,–,–,–,–,–,·
CN(C)CCOc1ccccc1C(C)(C)C,–,–,·,–,–,·
COc1ccc(CCC(=O)N/N=C\c2cccs2)cc1,–,–,–,–,–,·
COc1cccc(-c2csc(N3CCN(C(=O)C4CCCCC4)CC3)n2)c1,·,–,–,–,–,?
O=C(c1cccc(F)c1)N1CCN(C(=O)c2cc(-c3ccc(Cl)cc3Cl)on2)CC1,-4.2,–,–,–,–,?
COc1ccc(CCNC(=O)CSc2nnc(-c3ccc(F)cc3)o2)cc1OC,–,–,·,–,–,·
COc1ccccc1NS(=O)(=O)c1cccc(NC(=O)c2[nH]c(C)c(C(C)=O)c2C)c1,·,·,–,–,·,·
COc1ccccc1Nc1ncnc2nc[nH]c12,4,70,–,–,–,–
NC(=O)c1ccsc1NC(=O)CSc1ccccc1F,·,–,–,–,–,·
O=C(Cc1ccc(-c2ccccc2)cc1)NCc1cccnc1,3.2,–,–,–,–,–
N#CCC(=O)Nc1ccc(C(=O)OCC(=O)Nc2ccccc2Sc2ccccc2)cc1,–,–,–,–,–,·
CCCc1cc(=O)[nH]c(SCC(=O)N2CCN(S(=O)(=O)c3ccc(C)cc3)C2)n1,·,–,–,–,–,·
CCCOc1cc(N(CC)CC)ccc1/C=C(/C#N)c1nc2ccc(C)cc2[nH]1,-4.2,–,–,–,66,0.039
CCCCCc1ccc(OCCOCCn2c[n+](C)c3ccccc32)c(CCCCC)c1,·,96.5,–,–,100.8,0.0456
CC1=C(C(=O)OCC(C)C)C(c2cc3c(cc2Br)OCO3)NC(=O)N1C (centres undefined),–,–,–,–,–,·
O=C(C[N+]1(CC#Cc2ccccc2)CCCCC1)c1ccccc1,–,–,·,–,–,·
CC1CCCCC1NC(=O)COC(=O)CNC(=O)c1cccc(F)c1 (centres undefined),-2.1,–,–,–,–,–
Cc1cccc2c3nc4ccccc4nc3n(CCCN3C(=O)c4ccccc4C3=O)c12,·,–,–,–,–,0.0651
COC(=O)c1ccc(NC(=O)C2CC(=O)OC2c2ccccc2)cc1 (centres undefined),·,·,–,–,·,–
CCc1cc2c(=O)c(-c3cscn3)coc2cc1O,2.52,69.0,–,–,–,–
COc1ccccc1NC(=S)N(C(C)C)C(C)c1ccccn1 (centres undefined),–,–,–,–,–,·
CSc1cccc(NC(=S)NCCCN2CCN(c3ccc(F)cc3)CC2)c1,-2.7,–,–,–,57.0,0.0526
SMILES,ROMK primary,WT yeast gro inh,KCC2 mod,m-calpain inh,Lmaj promast,ROMK retest
COc1cccc(C(=O)C2=NN(C(C)=O)CC2c2ccco2)c1 (centres undefined),–,–,–,–,–,·
Oc1c(C=NCc2ccc(F)cc2)[nH]c2ccc(Br)c(Cl)c12,-5.18,·,·,–,–,0.0474
CCOC(=O)c1c(NC(=O)C[n+]2ccc(Cc3ccccc3)cc2)sc(C)c1C,-3.8,–,–,–,53,0.061
CN(Cc1ccccc1)C1=CC(=[N+]2CCCC2)CC(C)(C)C1,·,·,–,–,·,·
C(#Cc1ccccc1)C[N+]1(CC#Cc2cccc3ccccc23)CCOCC1,-2.4,–,–,–,100,0.068
Cc1ccc(C(=O)Nn2c(O)c(C=C3N=c4ccccc4=N3)sc2=S)cc1,·,–,·,–,–,·
Cc1ccc(C(=O)NC(C#N)=C(Cl)Cl)cc1,–,–,–,–,–,0.0613
CC(C)CNC(=O)c1cccc(NC(=O)C(C)C)c1,–,–,–,–,–,·
O=C(Nc1c2c(nc3ccccc13)CCCC2)c1cccc([N+](=O)[O-])c1,–,–,–,–,–,·
CCSc1nnc([C@H](C)NC(=O)OC(C)(C)C)o1,–,–,–,–,–,·
COc1cc([N+](=O)[O-])cc(/C=N/N(CCC#N)C(C)=O)c1O,–,–,–,–,–,·
CCCCc1ccc(S(=O)(=O)NCCc2ccncc2)cc1,·,–,·,–,84,0.062
O=C(/C=C/c1ccc(Br)cc1)c1ccco1,-5.4,–,–,–,89,?
O=S(=O)(/N=C(/Sc1ccccc1)c1ccccc1)c1ccccc1,-2.8,–,–,–,–,0.05
N#CCCN1CCN(C2=NC(=O)/C(=C\c3cccs3)S2)CC1,–,–,–,–,–,·
Cc1ccc(C)c(NC(=S)N(C2CCCCC2)C(C)c2cccnc2)c1 (centres undefined),·,·,–,–,·,·
Cc1ccc(Cl)cc1N1CCN(S(=O)(=O)c2cccc(S(=O)(=O)N3CCCC3)c2)CC1,-3.3,–,–,–,61,–
CN(C1=NC(=O)C(CC(=O)O)S1)c1ccc(O)cc1 (centres undefined),–,–,–,–,–,·
CC(=O)NCc1ccc(C(=O)CCl)cc1,-2,–,–,–,93.3,0.0577
COC(=O)N/N=C/c1ccc(-c2cc(Cl)ccc2Cl)o1,·,–,–,–,–,0.0657
Cc1nn(C)c(Cl)c1CN1CCN(CC(C)C)C(CCO)C1 (centres undefined),–,–,–,–,–,·
N#CCCN(C(=O)COC(=O)C1CCN(S(=O)(=O)c2cccs2)CC1)c1ccccc1,–,–,–,–,–,·
Cc1cccn2c(CNC3CCCc4ccccc43)c(C(=O)N3CCCCC3)nc12 (centres undefined),-2.97,–,–,–,–,0.0609
CCCC1=NN2C(=N)/C(=C\c3ccc(SCc4ccco4)o3)C(=O)N=C2S1,-3.02,–,·,–,–,0.0533
Cc1nn(C)cc1/C=C1\SC(=S)NC1=O,–,–,–,–,–,·
C/C(=N/NC(=O)CCc1c(C)n[nH]c1C)c1cccc([N+](=O)[O-])c1,·,·,–,–,·,·
O=C1/C(=C\c2cccs2)Sc2ccc3ccccc3c21,–,–,–,–,–,·
COc1ccc(C(NC(=O)C(C)C)c2ccc3cccnc3c2O)cc1 (centres undefined),–,·,–,–,·,·
CCC(=O)Nc1nnc(SCC(=O)NCCc2ccc(OC)c(OC)c2)s1,–,–,–,–,–,·

# Compound activity deposited in PubChem by several laboratories.
